Shown are actives, neighbours in structure and some others; about 18% of the full set was active somewhere.
DT40 TDP1 CPT: growth inhibition of DT40 Tdp1-/-;hTDP1 cells with camptothecin (screen for TDP1 inhibitors) | chicken DT40 Tdp1-/-;hTDP1 cells + 20 nM CPT, ATP luminescence, 48 h | 420,000 compounds, 12% hits | Potency, µM (doses to about 46.2 µM), for inactives: top-dose activity change, negative = growth inhibition, usual class: inhibitors; further: potency means the concentration at half of the fitted maximal effect; on the % scale 0 is the no-effect control and ±100 the full control effect; nearly all actives have a fitted effect of over 55% in size
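Chicken DT40 Tdp1-/- cells stably complemented with human TDP1 were seeded at 400 cells/well in medium containing 20 nM camptothecin, exposed to pin-transferred compounds, and grown at 37 °C for at least 48 hr. Viability was read as ATP luminescence.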
TDP1 inh: inhibitors of human tyrosyl-DNA phosphodiesterase TDP1. Q9NUW8. recombinant TDP1, AlphaScreen DNA substrate cleavage. Potency, µM (titrated, usually from 130 µM), without a hit: at the highest dose activity change, negative = inhibition, actives largely listed as inhibitors. 350,000 compounds, 0.28% hits; further: potency means the concentration at half of the fitted maximal effect; on the % scale 0 is the no-effect control and ±100 the full control effect; nearly all actives have a fitted effect of over 40% in size
Target sequence (Q9NUW8 whole entry, looked up): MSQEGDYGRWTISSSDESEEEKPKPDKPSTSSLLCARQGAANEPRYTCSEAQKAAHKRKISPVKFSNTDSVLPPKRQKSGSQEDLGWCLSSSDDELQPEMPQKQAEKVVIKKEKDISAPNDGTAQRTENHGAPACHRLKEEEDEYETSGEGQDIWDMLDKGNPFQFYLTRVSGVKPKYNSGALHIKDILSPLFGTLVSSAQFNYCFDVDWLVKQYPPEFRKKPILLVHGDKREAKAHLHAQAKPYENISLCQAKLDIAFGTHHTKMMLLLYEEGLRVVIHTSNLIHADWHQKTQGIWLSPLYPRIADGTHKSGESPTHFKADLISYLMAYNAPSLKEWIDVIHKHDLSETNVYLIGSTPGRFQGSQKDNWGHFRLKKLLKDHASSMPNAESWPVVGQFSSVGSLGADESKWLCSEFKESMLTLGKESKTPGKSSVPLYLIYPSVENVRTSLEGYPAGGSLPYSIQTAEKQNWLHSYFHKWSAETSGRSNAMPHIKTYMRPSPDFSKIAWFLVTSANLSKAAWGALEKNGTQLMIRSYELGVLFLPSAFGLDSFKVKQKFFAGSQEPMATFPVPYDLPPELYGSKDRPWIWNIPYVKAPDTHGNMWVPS
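Compounds were preincubated with Tdp1 (1 nM final) for 15 min at room temperature before substrate (15 nM final) started a 5 min reaction; beads (10 ug/ml final) were then added for 10 min before AlphaScreen detection.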
DT40 TDP1 no CPT: qHTS for Inhibitors of human tyrosyl-DNA phosphodiesterase 1 (TDP1): qHTS in cells in absence of CPT; DT40 Tdp1-/- hTDP1 cells, no CPT, ATP luminescence, 48 h; 420,000 compounds, 15% hits; Potency, µM (doses to about 46.2 µM), inactives show at the top dose activity change, negative = growth inhibition, most hits filed as inhibitors; further: potency means the concentration at half of the fitted maximal effect; on the % scale 0 is the no-effect control and ±100 the full control effect; nearly all actives have a fitted effect of over 55% in size
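Cells were dispensed at 400 per well, compounds added by pin tool, plates incubated ≥48 hr at 37 °C, then CellTiter-Glo added for 30 min at room temperature before luminescence reading. Line: DT40 Tdp1-/- complemented with hTDP1; camptothecin omitted.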
IL-1B inflam inh: inhibitors of inflammasome signaling (IL-1 beta secretion). THP-1 LPS/ATP IL-1B secretion, AlphaLISA, 16 h; active compounds read low. activity change, % at 57.5 µM. 360,000 compounds, 4.7% hits. AID 743279; in the data active means activity change below about -50%; inconclusive means mostly about -30% to -49%; further: on the % scale 0 is the no-effect control and ±100 the full control effect
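Secreted IL-1B measured by AlphaLISA bead assay after 16 h compound exposure of THP-1 cells; compounds (final up to 57.5 uM) added 1 h before LPS (250 ng/mL) and ATP (1.25 mM) stimulation; lower signal means less secretion.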
TGFb SMAD3 inh: inhibitors of TGF-b signaling | HepG2 CAGA-GFP TGF-b/SMAD3 reporter, GFP fluorescence, 18 h; TGF-beta stimulated, 500 pg/mL final | AID 588855 | 410,000 compounds, 1.2% hits | Potency, µM (top dose mostly 46.1 µM), without a hit: at the highest dose activity, negative = inhibition, hits mostly inhibitors; further: potency means the concentration at half of the fitted maximal effect; on the % scale 0 is the no-effect control and ±100 the full control effect; nearly all actives have a fitted effect of over 65% in size
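HEPG2 CAGA-GFP, 1000 cells/well; 2 h settle, 37 C; cpd via pin tool; TGF-b 500 pg/mL final; 18 h, 37 C; GFP imaging ex488/em500-530; %Activity normalised to -TGF-b and +DMSO controls; CRC fit, curve class.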
HepG2 viability: counter-screen for TGF-b inhibitors: cytotoxicity in HepG2 cells. HepG2 CAGA-GFP viability, ATP luminescence, 18 h. 410,000 compounds, 0.76% hits. AID 588856. Potency, µM (top dose mostly 46.1 µM), inactives show at the highest dose activity change, negative = cytotoxicity, most hits filed as cytotoxic; further: potency means the concentration at half of the fitted maximal effect
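HepG2 CAGA-GFP cells (1000/well, DMEM with 1% FBS) received compound, then TGF-beta at 500 pg/mL final, and were incubated 18 hours at 37 degrees C. Viability was read by CellTiter-Glo luminescence. Media-only wells were set as complete cell-killing and DMSO as no toxicity.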
* hit, by the source's call. Unless noted, the call rests on the fitted dose curve; in most records, active means well fitted curve in the direction sought with a large enough effect; inconclusive means small, poorly fitted or top-dose-only effect, or another doubt; inactive means no such curve, though single readings can be large; an effect the other way counts as inactive or inconclusive.

How did COc1ccc(-n2nc(C(=O)N3CCCCC3C)c3c4ccccc4n(C)c3c2=O)cc1Cl (stereo not drawn) do in these assays?
DT40 TDP1 CPT: inconclusive; TDP1 inh: 0%; DT40 TDP1 no CPT: inconclusive; TGFb SMAD3 inh: -5%; HepG2 viability: -30%

Results for C=CCNc1nc2c(c(=O)n(C)c(=O)n2C)n1CCCCCC ?
DT40 TDP1 CPT: 3.3µM*; TDP1 inh: 7%; DT40 TDP1 no CPT: 1.6µM*; IL-1B inflam inh: 26; TGFb SMAD3 inh: -12%; HepG2 viability: -1%

What do the screens show for `Cc1nc2c(-c3ccc(F)cc3)c(C)nn2c(C)c1CCC(=O)N1CCN(c2ccccc2)CC1`?
DT40 TDP1 CPT: 18µM*; TDP1 inh: 2%; DT40 TDP1 no CPT: inconclusive; IL-1B inflam inh: -14; TGFb SMAD3 inh: inconclusive; HepG2 viability: -15%

Results for Clc1ccc(C2=Nn3c(nnc3-c3cc(-c4ccccc4)n[nH]3)SC2)cc1 ?
DT40 TDP1 CPT: inconclusive; TDP1 inh: 0%; DT40 TDP1 no CPT: 18µM*; IL-1B inflam inh: 9; TGFb SMAD3 inh: inconclusive; HepG2 viability: 16µM*

What do the screens show for `O=C1N=C(N2CCC(Cc3ccccc3)CC2)S/C1=C/c1cn[nH]c1-c1ccccc1`?
DT40 TDP1 CPT: inconclusive; TDP1 inh: 5%; DT40 TDP1 no CPT: 16µM*; IL-1B inflam inh: inconclusive; TGFb SMAD3 inh: -2%; HepG2 viability: -7%

How did Cc1ccc(C(c2nnnn2C(C)(C)C)N(Cc2ccco2)Cc2cccs2)cc1 (stereo not drawn) do in these assays?
DT40 TDP1 CPT: inconclusive; TDP1 inh: 5%; DT40 TDP1 no CPT: inconclusive; IL-1B inflam inh: -3; TGFb SMAD3 inh: inconclusive; HepG2 viability: -3%

What do the screens show for `Cn1c(CNc2ccc(F)cc2)nc2ccccc21`?
DT40 TDP1 CPT: 22%; TDP1 inh: 7%; DT40 TDP1 no CPT: inconclusive; IL-1B inflam inh: -2; TGFb SMAD3 inh: 9%; HepG2 viability: -55%

How did CC(C)c1ccc(Nc2ncnc3onc(-c4ccc(F)cc4)c23)cc1 do in these assays?
DT40 TDP1 CPT: 18µM*; TDP1 inh: -11%; DT40 TDP1 no CPT: inconclusive; TGFb SMAD3 inh: 8%; HepG2 viability: -22%

What do the screens show for `Cc1ccc(C)c(N2CCN(S(=O)(=O)c3ccc(C(=O)N(C)C)s3)CC2)c1`?
DT40 TDP1 CPT: 18µM*; TDP1 inh: -6%; DT40 TDP1 no CPT: 16µM*; TGFb SMAD3 inh: -38%; HepG2 viability: -18%

What do the screens show for `O=[N+]([O-])c1ccc(Br)c(CN2CCN(c3ncc(Cc4ccccc4)cn3)CC2)c1`?
DT40 TDP1 CPT: inconclusive; DT40 TDP1 no CPT: 21µM*; IL-1B inflam inh: 60

How did CC(=O)c1ccc(N2CCC(c3cc(-c4ccc(Cl)cc4)n[nH]3)CC2)c([N+](=O)[O-])c1 do in these assays?
DT40 TDP1 CPT: 7.3µM*; TDP1 inh: 9%; DT40 TDP1 no CPT: 4.6µM*; IL-1B inflam inh: 25; TGFb SMAD3 inh: inconclusive; HepG2 viability: -37%

How did COc1cccc(-c2cc3nc(-c4ccccc4)cc(N4CCN(C(=O)c5ccoc5)CC4)n3n2)c1 do in these assays?
DT40 TDP1 CPT: 7.3µM*; DT40 TDP1 no CPT: 5.2µM*; IL-1B inflam inh: -13; TGFb SMAD3 inh: -30%; HepG2 viability: -28%

What do the screens show for `NC(=O)c1ccccc1N/C=C/C(=O)c1cccs1`?
DT40 TDP1 CPT: -15%; TDP1 inh: 8%; DT40 TDP1 no CPT: -22%; IL-1B inflam inh: -21; TGFb SMAD3 inh: inconclusive; HepG2 viability: -42%

What do the screens show for `N=C1N=C(N)c2cc3ccccc3cc21`?
DT40 TDP1 CPT: inconclusive; TDP1 inh: 12%; DT40 TDP1 no CPT: 24µM*

Results for O=C(O)/C=C1\NC(=O)c2ccccc21 ?
DT40 TDP1 CPT: 11%; TDP1 inh: 1%; DT40 TDP1 no CPT: -2%; IL-1B inflam inh: 12; TGFb SMAD3 inh: inconclusive; HepG2 viability: 5%

How did Cc1ccc(CNC(=O)CN2C(=O)COc3ccccc32)cc1 do in these assays?
DT40 TDP1 CPT: 10%; TDP1 inh: 5%; DT40 TDP1 no CPT: -11%; TGFb SMAD3 inh: 3%; HepG2 viability: 14%

What do the screens show for `CCc1cc(C(=O)Nc2ccc(OC)nc2)sc1C`?
DT40 TDP1 CPT: 3%; TDP1 inh: 6%; DT40 TDP1 no CPT: -17%; IL-1B inflam inh: 0; TGFb SMAD3 inh: 1%; HepG2 viability: -2%

How did CCCCCCCCS(=O)c1sc2nc3c(cc2c1N)CCCC3 (stereo not drawn) do in these assays?
DT40 TDP1 CPT: 13µM*; DT40 TDP1 no CPT: inconclusive; IL-1B inflam inh: 16; TGFb SMAD3 inh: 0%; HepG2 viability: -13%

Results for COc1ccc(C(=O)N2CCC(c3c[nH]c4ccccc34)(c3c[nH]c4ccccc34)CC2)cc1 ?
DT40 TDP1 CPT: inconclusive; TDP1 inh: 10%; DT40 TDP1 no CPT: inconclusive; TGFb SMAD3 inh: inconclusive; HepG2 viability: -27%

Results for CC1=NN(C(=O)c2ccccc2Cl)C(O)(c2cccnc2)C1 (stereo not drawn) ?
DT40 TDP1 CPT: inconclusive; TDP1 inh: 8%; DT40 TDP1 no CPT: 5.8µM*; IL-1B inflam inh: -7; TGFb SMAD3 inh: -13%; HepG2 viability: -1%

Results for CN(C)CCCOc1ccc(-c2cc3nc(NCc4cccnc4)n(C)c(=O)c3s2)cn1 ?
DT40 TDP1 CPT: inconclusive; DT40 TDP1 no CPT: 18µM*; IL-1B inflam inh: -15; TGFb SMAD3 inh: 2%; HepG2 viability: -11%

Results for COc1ccc(OC)c(NC(=O)c2cnc(N3CCCCC3)c3ccccc23)c1 ?
DT40 TDP1 CPT: 10µM*; TDP1 inh: 7%; DT40 TDP1 no CPT: 8.2µM*; TGFb SMAD3 inh: 1%; HepG2 viability: -3%

How did Cc1ccc(-c2nnc(N3CCN(C(=O)CSc4ncn[nH]4)CC3)c3ccccc23)cc1 do in these assays?
DT40 TDP1 CPT: 16µM*; TDP1 inh: 7%; DT40 TDP1 no CPT: inconclusive; IL-1B inflam inh: inconclusive; TGFb SMAD3 inh: -2%; HepG2 viability: -38%

What do the screens show for `C[C@]12CCC(=O)C=C1[C@@H]1C[C@H]1[C@H]1[C@@H]3[C@@H]4C[C@H]4[C@@]4(CCC(=O)O4)[C@@]3(C)CC[C@@H]12`?
TDP1 inh: 6%
